Here are results for 19 molecules from ChEMBL document CHEMBL3988442, “University of Dundee, Small-Polar-MMV Screening Library” (2021).

The test concerns the target AMP-activated protein kinase, AMPK (Homo sapiens) (UniProt P54646+O43741+P54619+Q9UGJ0+Q9Y478+Q13131+Q9UGI9). As to the kind of experiment: AMP-dependent Kinase enzyme assay. An in vitro enzyme assay that detects ADP turnover that is directly proportional to AMPK activity. This uses naive AMPK that is activated during the assay with MK-8722. In kind it is functional. Further details: scale not given: direction of the effect not stated beside the values. As to conditions: 30 µM.
As for `COc1ccccc1CC(=O)NCc1c(C)nc2cc(=O)[nH]n2c1C`, the Percent Effect is -13.8%.
The same measure for `Cc1cc(-c2nnc(SCC(=O)O)n2C(C)c2ccccc2)nn1C` (centres undefined): -0.551%; for `CCOCCOC(C)C(=O)NCc1cn2cc(Br)ccc2n1` (centres undefined): 8.27%; for `CCc1nc2n(n1)CC(NCc1nc(C)ccc1O)CC2` (centres undefined): 1.61%.
As to `COc1ccccc1CC(=O)NS(C)(=O)=O`, the Percent Effect was determined as 1.28%.
As to `Cn1ccc(C(=O)NC2CCC23CCN(C(=O)c2ccncc2)CC3)c1` (centres undefined), the Percent Effect is -2.76%.
In the case of `O=C1N(c2ccc(F)cc2)Cc2nc(=O)n(Cc3cccc(Cl)c3)n21`, the Percent Effect was found to be 8.75%.
As to `CNc1oc(-c2cc(S(=O)(=O)N3CCCCCC3)c(C)o2)nc1C#N`, the Percent Effect was 2.78%.
Under `COc1ccc(CN2CCCC3(CCN(c4ccsc4)C3=O)C2)cc1` (centres undefined) stands 5.65%.
For the molecule `CCCc1n[nH]c(C2CN(CCCOc3ccccc3)CCO2)n1` (centres undefined), the Percent Effect turned out to be 7.41%.
For `COCCNC(=O)c1sc(Nc2ccc(Cl)cn2)nc1C`, the Percent Effect is -8.36%.
On to `c1ccc(CCN2CCOC(Cn3cccn3)C2)nc1` (centres undefined), for which the Percent Effect was -1.28%.
The same measure for `CC1=Nc2c(c(=O)[nH]n2C(C)C)C(c2ccccc2)S1` (centres undefined): 12.2%; for `CCCS(=O)(=O)N1CCO[C@H]2[C@H](OCc3ccccn3)CC[C@@H]21`: -5.79%.
The same measure for `Cc1nn(C)c(C)c1C1CCCN1C(=O)CCNc1ncccn1` (centres undefined): -8.92%; for `Cn1c(Cn2ccnc2)nnc1C1CCCN(C2CCCCC2)C1` (centres undefined): 5.59%.
For `Cc1cc(N2CCN(C(=O)c3cc(Cl)c[nH]3)CC2)nc(N)n1`, the Percent Effect was -3.11%.
The same measure for `CCNc1cc2c(nn1)CCN(C(=O)c1ccc(NC3CC3)nc1)C2`: -3.65%; for `Cc1cn2c(n1)CCC(NC(=O)CCn1ccnn1)C2` (centres undefined): -3.01%.
